Measurements as given in PubChem BioAssay (EPA / NIEHS).
Several values for one entry are separate records, joined by “and”; a condition that tells them apart may be missing. Equal entries are not always repeated. Inconclusive results are not listed. The source holds several records for some structures; these can differ, active in one and inactive in another. Activity calls are given as the source filed them. How the source made its calls, unless noted: active means hit-call score of the fitted dose curve at least 0.9, where 1 is the maximum; inactive means score below 0.9.

Experiments:
[1] = read-out: Human Leukocyte Antigen - DR isotype (HLADR), HLA-DRA (gene 3122); assay: BSK_3C_HLADR: BioMAP Diversity Plus: 3C Assay for Human Leukocyte Antigen - DR isotype (HLADR) Biomarker Activity (AID 2283019); details: primary human endothelial cells (HUVEC); actives raise or lower the signal
Method in brief: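 ELISA readout of surface HLA-DR on human umbilical vein endothelium, taken 24 h after chemical treatment. Gain- and loss-of-signal were both fitted relative to DMSO.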

[2] = read-out: Interleukin-8 (IL8), CXCL8 (gene 3576); assay: BSK_3C_IL8: BioMAP Diversity Plus: 3C Assay for Interleukin-8 (IL8) Biomarker Activity (AID 2283020); details: primary human endothelial cells (HUVEC); actives raise or lower the signal
Method in brief: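 Primary human umbilical vein endothelial cells (3C system) were exposed to test chemical for 24 h, then IL-8 was quantified by ELISA. Responses were fitted bidirectionally against DMSO vehicle as baseline.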

[3] = read-out: Monokine induced gamma interferon (MIG), CXCL9 (gene 4283); assay: BSK_3C_MIG: BioMAP Diversity Plus: 3C Assay for Monokine induced gamma interferon (MIG) Biomarker Activity (AID 2283021); details: primary human endothelial cells (HUVEC); actives raise or lower the signal;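 on AC50: MIG protein level measured by immunoassay in the treated endothelial cultures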
Method in brief: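 Primary human umbilical vein endothelial cells in the 3C system were exposed to chemical for 24 h, after which MIG was quantified by ELISA. Activity was fitted bidirectionally against DMSO as negative control and baseline.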

[4] = target: human Vitamin D Receptor (VDR), VDR (gene 7421) (UniProt P11473); assay: ATG_VDR_TRANS: Attagene TRANS-FACTORIAL HepG2 Assay for human Vitamin D Receptor (VDR) (AID 2283022; active means hit-call score of the fitted dose curve at least 0.9, where 1 is the maximum)
human Vitamin D Receptor (VDR), VDR (gene 7421), sequence (P11473 whole entry, looked up, the tested form may be a part): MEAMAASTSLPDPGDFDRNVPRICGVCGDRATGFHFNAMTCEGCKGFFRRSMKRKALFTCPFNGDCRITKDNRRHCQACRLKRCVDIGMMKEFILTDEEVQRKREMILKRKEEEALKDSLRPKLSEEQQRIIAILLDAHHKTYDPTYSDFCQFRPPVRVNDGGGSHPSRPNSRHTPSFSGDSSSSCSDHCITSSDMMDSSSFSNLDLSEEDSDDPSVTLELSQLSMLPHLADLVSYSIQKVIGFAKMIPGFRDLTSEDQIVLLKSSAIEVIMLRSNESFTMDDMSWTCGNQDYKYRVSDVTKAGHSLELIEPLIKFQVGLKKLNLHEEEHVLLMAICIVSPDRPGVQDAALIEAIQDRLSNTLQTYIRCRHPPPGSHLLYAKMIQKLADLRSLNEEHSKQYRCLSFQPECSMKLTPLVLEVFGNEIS
Method in brief: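 Steps: transfect HepG2 with GAL4-UAS-driven reporter constructs; dose compounds 24 h; isolate RNA, reverse-transcribe, PCR-amplify with 6-FAM-labelled primer extension and HpaI digestion; quantify fragments by capillary electrophoresis relative to DMSO.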

[5] = read-out: Matrix Metallopeptidase 1 (MMP1), MMP1 (gene 4312); assay: BSK_BE3C_MMP1: BioMAP Diversity Plus: BE3C Assay for Matrix Metallopeptidase 1 (MMP1) Biomarker Activity (AID 2283024); details: primary human bronchial epithelial cells; actives raise or lower the signal
Method in brief: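 Primary human bronchial epithelial cells were dosed with test chemicals, and MMP1 levels were measured by ELISA 24 h later. Data were fitted bidirectionally against DMSO as the negative control and activity baseline.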

[6] = BSK_3C_Vis: BioMAP Diversity Plus: 3C Assay for Morphology Visualization (AID 2283025); details: primary human endothelial cells (HUVEC);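 further: fitted both ways so gain or loss versus DMSO counts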
Method in brief: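 Human umbilical vein endothelial cells in the 3C system were imaged by light microscopy 24 h after chemical dosing to record cell morphology. Activity was fitted bidirectionally against DMSO as negative control and baseline; the endpoint serves as a background control.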

[7] = read-out: Pselectin, SELP (gene 6403); assay: BSK_4H_Pselectin: BioMAP Diversity Plus: 4H Assay for Pselectin Biomarker Activity (AID 2283026); details: primary human endothelial cells (HUVEC); actives raise or lower the signal
Method in brief: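 Primary human umbilical vein endothelial cells were exposed to test chemical for 24 h, then cell-surface P-selectin was quantified by ELISA. Activity was fitted bidirectionally against DMSO as negative control and baseline.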

[8] = BSK_BE3C_SRB: Viability Assessment in the BioMAP Diversity Plus: BE3C Assay (AID 2283028); details: primary human bronchial epithelial cells
Method in brief: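 Cells (human bronchial epithelial, primary) are treated with chemicals, and after 24 h the parallel cultures are fixed in 10% TCA. These are then stained with 0.1% SRB and read at 560 nm. Gain or loss of signal is fitted relative to DMSO.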

[9] = read-out: Thrombomodulin, THBD (gene 7056); assay: BSK_3C_Thrombomodulin: BioMAP Diversity Plus: 3C Assay for Thrombomodulin Biomarker Activity (AID 2283029); details: primary human endothelial cells (HUVEC); actives raise or lower the signal
Method in brief: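 Primary human umbilical vein endothelial cells (3C system) were exposed to chemical for 24 h, then thrombomodulin levels were measured by ELISA. Activity was fitted bidirectionally against the DMSO negative control as baseline.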

[10] = read-out: Urokinase-type plasminogen activator receptor (uPAR), PLAUR (gene 5329); assay: BSK_4H_uPAR: BioMAP Diversity Plus: 4H Assay for Urokinase-type plasminogen activator receptor (uPAR) Biomarker Activity (AID 2283030); details: primary human endothelial cells (HUVEC); actives raise or lower the signal
Method in brief: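 Cell-surface uPAR ELISA signal, measured 24 h after dosing human umbilical vein endothelial cells, was analyzed with bidirectional fitting relative to DMSO. Parallel SRB staining of total protein tracked overt cytotoxicity.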

[11] = read-out: Vascular endothelial growth factor receptor 2 (Homo sapiens) (UniProt P35968); assay: BSK_4H_VEGFRII: BioMAP Diversity Plus: 4H Assay for Vascular endothelial growth factor receptor 2 (VEGFR2) Biomarker Activity (AID 2283031); details: primary human endothelial cells (HUVEC); actives raise or lower the signal;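 on AC50: cell-surface VEGFR2 protein level quantified by ELISA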
Method in brief: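 ELISA read-out of VEGFRII in primary human umbilical vein endothelium, taken 24 h after chemical treatment. Responses are expressed relative to DMSO, with bidirectional fitting.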

[12] = read-out: Human Leukocyte Antigen - DR isotype (HLADR), HLA-DRA (gene 3122); assay: BSK_BE3C_HLADR: BioMAP Diversity Plus: BE3C Assay for Human Leukocyte Antigen - DR isotype (HLADR) Biomarker Activity (AID 2283032); details: primary human bronchial epithelial cells; actives raise or lower the signal
Method in brief: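 Human primary bronchial epithelial cells in the BE3C system were exposed to chemicals for 24 h, after which HLA-DR levels were quantified by ELISA. Activity was fitted bidirectionally, gain or loss of signal, against DMSO as negative control and baseline.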

[13] = read-out: Vascular cell adhesion molecule 1 (VCAM1), VCAM1 (gene 7412); assay: BSK_4H_VCAM1: BioMAP Diversity Plus: 4H Assay for Vascular cell adhesion molecule 1 (VCAM1) Biomarker Activity (AID 2283033); details: primary human endothelial cells (HUVEC); actives raise or lower the signal
Method in brief: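 Primary human umbilical vein endothelial cells were exposed to chemicals for 24 h, after which VCAM-1 was quantified by ELISA. Responses were fitted bidirectionally against DMSO as negative control and activity baseline.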

[14] = read-out: Interferon-gamma inducible Protein 10 (IP10), CXCL10 (gene 3627); assay: BSK_BE3C_IP10: BioMAP Diversity Plus: BE3C Assay for Interferon-gamma inducible Protein 10 (IP10) Biomarker Activity (AID 2283034); details: primary human bronchial epithelial cells; actives raise or lower the signal
Method in brief: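 Human primary bronchial epithelial cells were exposed to chemicals for 24 hours, after which IP-10 levels were measured by ELISA. Data were fitted bidirectionally against DMSO, which served as the negative control and activity baseline.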

[15] = read-out: Monokine induced gamma interferon (MIG), CXCL9 (gene 4283); assay: BSK_BE3C_MIG: BioMAP Diversity Plus: BE3C Assay for Monokine induced gamma interferon (MIG) Biomarker Activity (AID 2283035); details: primary human bronchial epithelial cells; actives raise or lower the signal
Method in brief: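 Primary human bronchial epithelial cells treated for 24 h; MIG levels measured by ELISA, fitted bidirectionally versus DMSO. Parallel SRB total-protein staining assessed cytotoxicity.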

[16] = read-out: Transforming growth factor beta 1 (TGFb1), TGFB1 (gene 7040); assay: BSK_BE3C_TGFb1: BioMAP Diversity Plus: BE3C Assay for Transforming growth factor beta 1 (TGFb1) Biomarker Activity (AID 2283036); details: primary human bronchial epithelial cells; actives raise or lower the signal
Method in brief: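 Human primary bronchial epithelial cells (BE3C system) were dosed with chemical and TGF-b1 levels measured by ELISA at 24 h. Activity was fitted bidirectionally relative to DMSO negative control as baseline.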

[17] = read-out: Plasminogen activator inhibitor-1 (PAI1), SERPINE1 (gene 5054); assay: BSK_BE3C_PAI1: BioMAP Diversity Plus: BE3C Assay for Plasminogen activator inhibitor-1 (PAI1) Biomarker Activity (AID 2283037); details: primary human bronchial epithelial cells; actives raise or lower the signal
Method in brief: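 Human primary bronchial epithelial cells were exposed to chemical for 24 h, then PAI-1 was quantified by ELISA. Activity was fitted bidirectionally relative to the DMSO negative control baseline.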

[18] = read-out: urokinase plasminogen activator (uPA), PLAU (gene 5328); assay: BSK_BE3C_uPA: BioMAP Diversity Plus: BE3C Assay for urokinase plasminogen activator (uPA) Biomarker Activity (AID 2283038); details: primary human bronchial epithelial cells; actives raise or lower the signal;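 further: uPA protein level quantified by ELISA in cell cultures; uPA read one day after compound addition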
Method in brief: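 Bronchial epithelial cells (human, primary); chemical 24 h; uPA by ELISA; bidirectional fit vs DMSO. SRB (0.1%, after 10% TCA fixation, 560 nm) in parallel cultures for cytotoxicity.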

[19] = BSK_3C_SRB: Viability Assessment in the BioMAP Diversity Plus: 3C Assay (AID 2283023); details: primary human endothelial cells (HUVEC);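 further: fitted both ways against DMSO so a hit may be signal rise or drop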
Method in brief: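 Absorbance at 560 nm of sulforhodamine B-stained (0.1%) total protein served as a cytotoxicity readout in human umbilical vein endothelial cells, 24 h after chemical treatment. Signal was fitted bidirectionally relative to DMSO.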

[20] = BSK_4H_SRB: Viability Assessment in the BioMAP Diversity Plus: 4H Assay (AID 2283027); details: primary human endothelial cells (HUVEC);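 further: cells exposed to compound for 24 h before staining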;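 on AC50: curves fitted both ways versus DMSO so AC50 may be loss or gain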
Method in brief: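 Human umbilical vein endothelial cells, 24 h after chemical dosing; total protein measured by 0.1% sulforhodamine B staining after 10% TCA fixation, read at 560 nm. Bidirectional fitting against DMSO.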

Measured: AC50

N#Cc1c(-c2ccc(Cl)cc2)[nH]c(C(F)(F)F)c1Br
inactive: [3] | [4] | [5] | [8] | [17] | [18]
active: [1] 0.324 µM | [2] 0.0221 µM | [6] 7.8 µM | [7] 0.117 µM | [9] 5.07 µM | [10] 0.13 µM | [11] 0.016 µM | [12] 4.08 µM | [13] 1.69 µM | [14] 4.45 µM | [15] 25.4 µM | [16] 0.0307 µM

O=C(O)C=CC(F)(C(F)(F)F)C(F)(F)F
not listed: [6] | [16]
inactive: all other assays above

CCCCC(CC)COC(=O)c1c(Br)c(Br)c(Br)c(Br)c1C(=O)OCC(CC)CCCC (stereo unspecified)
not listed: [4]
inactive: all other assays above

CCNc1nc(Cl)nc(NC(C)(C)C)n1
not listed: [4] | [19]
inactive: all other assays above

ClC1=C(Cl)C2(Cl)C3C(Cl)C(Cl)CC3C1(Cl)C2(Cl)Cl (stereo unspecified)
inactive: [8] | [9] | [18]
active: [1] 17.5 µM | [2] 35.6 µM | [3] 35.6 µM | [19] 29.8 µM | [5] 14.4 µM | [6] 37.3 µM | [7] 24.7 µM | [20] 29.6 µM | [10] 38 µM | [11] 30.3 µM | [12] 15.2 µM | [13] 27.3 µM | [14] 34.9 µM | [15] 30.6 µM | [16] 9.17 µM | [17] 36.1 µM

C=CC(=O)OCC(F)(F)C(F)F
inactive: [2] | [3] | [19] | [5] | [7] | [8] | [9] | [10] | [11] | [12] | [14] | [15] | [17] | [18]
active: [1] 41.1 µM and 43.6 µM | [7] 19.2 µM | [9] 8.19 µM | [12] 44.9 µM | [13] 38.9 µM and 30 µM

CCOC(=O)c1ccccc1C(=O)OCC
not listed: [4] | [20]
inactive: all other assays above

COP(=O)(O)OC
not listed: [4] | [19]
inactive: all other assays above

CCOP(=S)(NC(C)C)Oc1ccccc1C(=O)OC(C)C (stereo unspecified)
not listed: [4] | [19]
inactive: all other assays above

c1ccc(OP(Oc2ccccc2)Oc2ccccc2)cc1
not listed: [4] | [19]
inactive: all other assays above

CC(Cc1ccc(OCC(=O)O)cc1)NCC(O)c1csc(C(F)(F)F)n1 (stereo unspecified)
not listed: [4] | [20]
inactive: all other assays above

CC(C)(C)c1ccc(O)cc1
not listed: [4] | [20]
inactive: all other assays above

CCOP(=S)(OCC)SCn1nnc2ccccc2c1=O
active: [1] 33.7 µM
not listed: [4]
inactive: all other assays above

CCC(C)(C)c1ccc(O)cc1
not listed: [4] | [19]
inactive: all other assays above
